# Unmarked numbers belong to inactive results. Results filed as inconclusive are left out. Activity calls are given as the source filed them. Calls follow the shape of the dose curve; as a rule, active = well fitted curve in the direction sought with a large enough effect; inconclusive = small, poorly fitted or top-dose-only effect, or another doubt; inactive = no such curve, though single readings can be large; an effect the other way counts as inactive or inconclusive.
# Tested on: not listed separately
# Experiment: Validation qHTS assay for inhibitors of Activation Induced Cytidine Deaminase (AID): UDG Counterscreen signal (AID 1347427); also: 0% is about no effect
# Settings: biochemical UDG counterscreen, fluorescence signal; series mostly up to 115 µM; activity, negative = inhibition: at the top concentration
# Summary of the method: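 Fluorescence at 560 nm excitation, 665 nm emission reports UDG signal after 250 mM NaOH (2x) addition and 30 min. Enzymes (AID 1 uM, UDG 2 U/mL, at 4/3x) preincubated 10 min with compound, then 4 h with 4x 250 nM DJC20/DJC23 substrate at room temperature.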
row,Structure (SMILES),"activity, negative = inhibition [%]"
1,CCN(CC)CCOC(=O)c1ccc(N)cc1,3.54
2,CCCCC1C(=O)N(c2ccccc2)N(c2ccccc2)C1=O,3.45
3,CC(=O)c1ccc(S(=O)(=O)NC(=O)NC2CCCCC2)cc1,13.2
4,COc1ccc(Cc2nccc3cc(OC)c(OC)cc23)cc1OC,-8.81
5,CCn1cc(C(=O)O)c(=O)c2ccc(C)nc21,10
6,CN(C)CCC(c1ccccc1)c1ccccn1 (configuration not stated),6.22
7,O=C(O)CCc1nc(-c2ccccc2)c(-c2ccccc2)o1,8.16
8,O=c1cc(-c2ccc(O)cc2)oc2cc(O)cc(O)c12,2.06
9,CC1=C(/C=C/C(C)=C/C=C/C(C)=C/C(=O)Nc2ccc(O)cc2)C(C)(C)CCC1,-5.04

# Biological target: Single-stranded DNA cytosine deaminase (Homo sapiens) (UniProt Q9GZX7)
# Experiment: Validation qHTS assay for inhibitors of Activation Induced Cytidine Deaminase (AID): AID signal (AID 1347429); also: potency is read from the fitted curve at half-maximal effect; as to activity change, negative = inhibition: % is scaled to controls: 0 for no effect and ±100 for the full control effect
# Settings: Recombinant AID, FRET ssDNA deamination with UDG, fluorescence; series mostly up to 115 µM; activity change, negative = inhibition: at the top concentration
# Summary of the method: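 AID+UDG coupled FRET deamination; cpds up to 114 uM final; DJC20/DJC23 substrate, 4 hr RT; NaOH stop, 30 min RT; read Ex 540/Em 590.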
# Single-stranded DNA cytosine deaminase (Homo sapiens), sequence (Q9GZX7 whole entry, looked up): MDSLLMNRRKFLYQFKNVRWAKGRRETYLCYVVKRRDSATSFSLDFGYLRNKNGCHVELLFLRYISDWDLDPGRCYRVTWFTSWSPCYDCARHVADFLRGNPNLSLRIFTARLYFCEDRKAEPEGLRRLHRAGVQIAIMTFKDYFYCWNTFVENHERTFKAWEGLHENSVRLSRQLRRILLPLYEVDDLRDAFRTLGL
Structure (SMILES),"activity change, negative = inhibition [%]",Potency
CCN(CC)CCOC(=O)c1ccc(N)cc1,12.1,–
CCCCC1C(=O)N(c2ccccc2)N(c2ccccc2)C1=O,6.79,–
CC1(C)CCC2=C(O1)c1ccccc1C(=O)C2=O,–,7.08 µM (active)
CC(=O)c1ccc(S(=O)(=O)NC(=O)NC2CCCCC2)cc1,20.4,–
COc1ccc(Cc2nccc3cc(OC)c(OC)cc23)cc1OC,256,–
CCn1cc(C(=O)O)c(=O)c2ccc(C)nc21,21,–
CN(C)CCC(c1ccccc1)c1ccccn1 (configuration not stated),7.52,–
O=C(O)CCc1nc(-c2ccccc2)c(-c2ccccc2)o1,8.48,–
O=c1cc(-c2ccc(O)cc2)oc2cc(O)cc(O)c12,0.472,–
CC1=C(/C=C/C(C)=C/C=C/C(C)=C/C(=O)Nc2ccc(O)cc2)C(C)(C)CCC1,8.49,–

# Tested on: not listed separately
# Experiment: Primary qHTS for inhibitors of La Crosse Virus (LACV) - induced cell death in SH-SY5Y cells (AID 1508616);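 also: top concentration of the series differs between compounds; 0% = infected DMSO wells and 100% = uninfected DMSO wells; higher means more rescue of cells from virus-induced death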
# Settings: SH-SY5Y LACV cytopathicity rescue, ATP luminescence, 6 d; series mostly up to 4.29 µM; activity change: at the top concentration
# Summary of the method: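 Cytopathicity rescue screen: compounds pinned onto SH-SY5Y cells, which are then infected with LACV (MOI 0.01) and held 6 days at 37C. Percent activity is scaled between infected DMSO control and uninfected DMSO control.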
Structure (SMILES),outcome,activity change
CCN(CC)CCOC(=O)c1ccc(N)cc1,inactive,–
CCCCC1C(=O)N(c2ccccc2)N(c2ccccc2)C1=O,inactive,–
CC(=O)c1ccc(S(=O)(=O)NC(=O)NC2CCCCC2)cc1,inactive,–
CN(C)c1cc(NC(=O)CNC(C)(C)C)c(O)c2c1C[C@@H]1C[C@H]3[C@H](N(C)C)C(=O)C(C(N)=O)=C(O)[C@@]3(O)C(=O)C1=C2O,–,28.2%
CC[C@]1(O)C[C@@H]2CN(CCc3c([nH]c4ccccc34)[C@@](C(=O)OC)(c3cc4c(cc3OC)N(C)[C@H]3[C@@](O)(C(=O)OC)[C@H](OC(C)=O)[C@]5(CC)C=CCN6CC[C@]43[C@@H]65)C2)C1,–,-2.32%
O=C(O)Cc1cccc2ccccc12,inactive,–
CCn1cc(C(=O)O)c(=O)c2ccc(C)nc21,inactive,–
COC[C@@H](c1ccc(C(F)(F)F)cc1)N1CCN(C2(C)CCN(C(=O)c3c(C)ncnc3C)CC2)C[C@H]1C,–,-2.35%
O=c1c(-c2ccc(O)cc2)coc2cc(O)ccc12,–,-23.3% [at 9.63 µM]
OC[C@@H](O)[C@H](O)[C@H](O)[C@@H](O)CO,inactive,–
C[C@@H](O)[C@H]1C(=O)N2C(C(=O)O)=C(S[C@@H]3CN[C@H](C(=O)N(C)C)C3)[C@H](C)[C@H]12,inactive,–
O=C(O)c1cc(-c2ccccc2)nc2ccccc12,inactive,–
CN(C)CCC(c1ccccc1)c1ccccn1 (configuration not stated),inactive,–
O=C(O)CCc1nc(-c2ccccc2)c(-c2ccccc2)o1,inactive,–
O=c1cc(-c2ccc(O)cc2)oc2cc(O)cc(O)c12,–,12.6% [at 9.63 µM]
CCN(CC)CCNC(=O)c1ccc(N)cc1,inactive,–
CC1=C(/C=C/C(C)=C/C=C/C(C)=C/C(=O)Nc2ccc(O)cc2)C(C)(C)CCC1,–,-21%
N#C[C@H]1C[C@H]2C[C@@H]2N1C(=O)[C@@H](N)C12CC3CC(CC(O)(C3)C1)C2,–,1.47%
O=c1[nH]cnc2c1ncn2[C@H]1CC[C@@H](CO)O1,–,9.99%

# Biological target: Calcium and integrin-binding protein 1 (Homo sapiens) (UniProt Q99828)
# Experiment: Validation qHTS for Identification of Calcium Integrin Binding protein 1 (CIB1) Competitor (AID 1508618); also: % is scaled to controls: 0 for no effect and ±100 for the full control effect
# Settings: CIB1-GST / FITC-alphaIIb peptide fluorescence polarization; series mostly up to 114 µM; activity change, negative = inhibition: at the top concentration
# Summary of the method: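 In this qHTS validation, the LOPAC set (up to 114 uM) was tested for blocking CIB1 binding to a fluorescein-tagged alphaIIb peptide, with FP detection at 480/540 nm.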
# Calcium and integrin-binding protein 1 (Homo sapiens), sequence (Q99828 whole entry, looked up): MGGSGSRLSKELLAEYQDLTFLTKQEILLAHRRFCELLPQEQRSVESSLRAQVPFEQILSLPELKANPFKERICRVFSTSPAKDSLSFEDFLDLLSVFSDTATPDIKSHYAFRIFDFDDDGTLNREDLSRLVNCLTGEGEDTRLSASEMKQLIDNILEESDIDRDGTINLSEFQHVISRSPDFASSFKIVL
row,Structure (SMILES),"activity change, negative = inhibition [%]"
1,CCN(CC)CCOC(=O)c1ccc(N)cc1,-1.82
2,CC1(C)CCC2=C(O1)c1ccccc1C(=O)C2=O,1.29
3,CC(=O)c1ccc(S(=O)(=O)NC(=O)NC2CCCCC2)cc1,1.36
4,COc1ccc(Cc2nccc3cc(OC)c(OC)cc23)cc1OC,7.18
5,CN(C)CCC(c1ccccc1)c1ccccn1 (configuration not stated),-3.89
6,O=c1cc(-c2ccc(O)cc2)oc2cc(O)cc(O)c12,2.43
7,CCN(CC)CCNC(=O)c1ccc(N)cc1,5.78
8,CC1=C(/C=C/C(C)=C/C=C/C(C)=C/C(=O)Nc2ccc(O)cc2)C(C)(C)CCC1,9.6

# Biological target: Calcium and integrin-binding protein 1 (Homo sapiens) (UniProt Q99828)
# Experiment: Primary qHTS for Identification of Calcium Integrin Binding Protein 1 (CIB1) Competitor (AID 1508620);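 also: GST tagged CIB1 binding a fluorescein labelled alphaIIb integrin peptide tracer; top concentration of the series differs between compounds; % is scaled to controls: 0 for no effect and ±100 for the full control effect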
# Settings: CIB1-GST / FITC-alphaIIb peptide fluorescence polarization; series mostly up to 57.7 µM; activity change, negative = inhibition: at the top concentration
# Summary of the method: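 Fluorescence polarization competition: CIB1-GST (1 uM final) preincubated with compound 15 min at room temperature, then FITC-labeled alphaIIb peptide (100 nM final) added for another 15 min. Polarization read at Ex 480/Em 540.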
Structure (SMILES),"activity change, negative = inhibition",Potency
CCN(CC)CCOC(=O)c1ccc(N)cc1,4.46% [at 114 µM],–
CN1C[C@H]2c3ccccc3Oc3ccc(Cl)cc3[C@@H]2C1,–,inactive
CC(C)(Cc1ccc2ccccc2c1)NC[C@@H](O)COc1cccc(Cl)c1C#N,-5.08%,–
Cc1ccc(F)c(NC(=O)Nc2ccc(-c3cccc4[nH]nc(N)c34)cc2)c1,-2.99%,–
O=C1NC(=O)C(=Cc2ccc3c(c2)OC(F)(F)O3)S1,-15.8%,–
CC1(C)CCC2=C(O1)c1ccccc1C(=O)C2=O,-1.26%,–
O=c1c(O)c(-c2ccc(O)cc2)oc2cc(O)cc(O)c12,-5.95%,–
NC(=O)c1cccc(-c2cc(Nc3ccc(OC(F)(F)F)cc3)ncn2)c1,–,inactive
COC(=O)C1=CO[C@@H](O)[C@@H]2C(CO)=CC[C@@H]12,2.27%,–
CC(=O)c1ccc(S(=O)(=O)NC(=O)NC2CCCCC2)cc1,-3.78% [at 114 µM],–
CN(C)c1cc(NC(=O)CNC(C)(C)C)c(O)c2c1C[C@@H]1C[C@H]3[C@H](N(C)C)C(=O)C(C(N)=O)=C(O)[C@@]3(O)C(=O)C1=C2O,-8.1%,–
CC=CC(=O)N(CC)c1ccccc1C,-0.476%,–
CC(C)n1cnc2c(NCCCCCCNC(=O)OC(C)(C)C)nc(NCCO)nc21,-1.67%,–
O=c1cc(CN2CCOCC2)occ1OCCCCCSc1ccnc2cc(C(F)(F)F)ccc12,-6.41%,–
CC[C@]1(O)C[C@@H]2CN(CCc3c([nH]c4ccccc34)[C@@](C(=O)OC)(c3cc4c(cc3OC)N(C)[C@H]3[C@@](O)(C(=O)OC)[C@H](OC(C)=O)[C@]5(CC)C=CCN6CC[C@]43[C@@H]65)C2)C1,–,inactive
O=C(O)Cc1cccc2ccccc12,–,inactive

Structure (SMILES),"activity change, negative = inhibition",Potency
CCn1cc(C(=O)O)c(=O)c2ccc(C)nc21,–,inactive
COC[C@@H](c1ccc(C(F)(F)F)cc1)N1CCN(C2(C)CCN(C(=O)c3c(C)ncnc3C)CC2)C[C@H]1C,-3.16%,–
O=c1c(-c2ccc(O)cc2)coc2cc(O)ccc12,2.31%,–
OC[C@@H](O)[C@H](O)[C@H](O)[C@@H](O)CO,–,inactive
C[C@@H](O)[C@H]1C(=O)N2C(C(=O)O)=C(S[C@@H]3CN[C@H](C(=O)N(C)C)C3)[C@H](C)[C@H]12,–,inactive
CN(C)CCC(c1ccccc1)c1ccccn1 (configuration not stated),–,inactive
CN(C)Cc1cccc(N=C(c2ccccc2)c2c(O)[nH]c3cc(C(=O)N(C)C)ccc23)c1,1.95%,–
O=C(O)CCc1nc(-c2ccccc2)c(-c2ccccc2)o1,–,inactive
O=c1cc(-c2ccc(O)cc2)oc2cc(O)cc(O)c12,-4.64%,–
O=C(CCc1ccc(O)cc1)c1c(O)cc(O)cc1O[C@@H]1O[C@H](CO)[C@H](O)[C@H](O)[C@H]1O,1.37%,–
CCN(CC)CCNC(=O)c1ccc(N)cc1,–,inactive
O=C1NC(=O)C(=Cc2ccc(-c3ccc(F)cc3)o2)S1,-5.68%,–
Cc1c(O)cccc1C(=O)N[C@@H](CSc1ccccc1)[C@H](O)CN1C[C@H]2CCCC[C@@H]2C[C@@H]1C(=O)NC(C)(C)C,-5.78%,–
CC1=C(/C=C/C(C)=C/C=C/C(C)=C/C(=O)Nc2ccc(O)cc2)C(C)(C)CCC1,1.18% [at 114 µM],–
O=c1[nH]cnc2c1ncn2[C@H]1CC[C@@H](CO)O1,–,inactive

# Reference: PubChem BioAssay (NCATS)
